# BoNT-F LC inh: BoNT/F light chain protease inhibitors, primary screen, biochemical, flow cytometry, MLPCN library; Botulinum neurotoxin type F light chain protease (Clostridium botulinum); Multiplex microsphere protease cleavage assay; inhibition, % at 10 µM; 360,000 tested, 0.22% active; AID 588497, 2011; in the data active = inhibition above about 35%, passing the limit was not always enough; inconclusive = no clear call, values can overlap the other calls; note: plate controls were buffer without enzyme for full effect and enzyme alone for no effect
# BoNT-A LC inh2: BoNT/A light chain protease inhibitors, primary screen, biochemical, flow cytometry, MLPCN library; multiplex microsphere protease substrate cleavage; Botulinum neurotoxin type A light chain protease (Clostridium botulinum A str. ATCC 3502); inhibition, % at 10 µM; AID 588499, 2011; 360,000 tested, 0.17% active; note: plate controls were buffer without enzyme for full effect and enzyme alone for no effect
# MazEF act: activators of E. coli MazEF toxin-antitoxin RNase, primary screen, biochemical, fluorescence, uHTS | Endoribonuclease toxin MazF (Escherichia coli (strain K12)), P0AE70 | FAM/BHQ RNA-DNA oligo cleavage fluorescence, 5 h | activation, % at 20 µM | 350,000 tested, 0.32% active; in the data active = activation above about 50%
# Target sequence (P0AE70 whole entry, looked up): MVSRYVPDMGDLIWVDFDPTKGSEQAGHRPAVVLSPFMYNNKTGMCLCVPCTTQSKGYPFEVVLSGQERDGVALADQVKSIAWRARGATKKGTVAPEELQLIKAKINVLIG
# PriA SSB inh: inhibitors of Klebsiella pneumoniae PriA binding to SSB C-terminal tail, primary screen, biochemical, AlphaScreen | PriA–SSB C-terminal tail interaction (Klebsiella pneumoniae) | AlphaScreen SSBct-PriA binding, biotinylated peptide | inhibition, % at 33 µM | 430,000 tested, 0.6% active | AID 1272365, 2023; in the data active = inhibition mostly above about 37%, no sharp cut-off; inactive = mostly below about 20%;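 note: plate controls were negative control peptide for no effect and reference peptide for full effect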
# Anthrax LF prot: Bacillus anthracis LF protease inhibitors, primary screen, biochemical, multiplex microsphere, MLPCN library. Lethal factor (Bacillus anthracis), P15917. multiplex microsphere protease cleavage assay. inhibition, % at 10 µM. 360,000 tested, 0.12% active; note: plate controls were buffer without enzyme for full effect and enzyme alone for no effect
# Bead autofluor: compound fluorescence in toxin protease inhibitor counterscreen. 360,000 tested, 3.1% active. fluorescence intensity (concentration not given with the values). compound autofluorescence counterscreen, microsphere flow cytometry; hits give high values. AID 624483; in the data active = fluorescence intensity above about 16000; inconclusive = no clear call, values can overlap the other calls
# * = called active by the depositor; ? = inconclusive; / = not tested or not shown; + = active, no number. Rows were chosen to be rich in hits. Some 3.3% of all compounds tested hit in one or more screens of this group. Cut-off read from the data, not from the text of the source, unless noted: active = inhibition above about 30%; inconclusive = no clear call, values can overlap the other calls; inactive = below that.
SMILES,BoNT-F LC inh,BoNT-A LC inh2,MazEF act,PriA SSB inh,Anthrax LF prot,Bead autofluor
O=C(CCC(=O)OCCc1ccccc1)Nc1nccs1,/,/,/,5,/,/
O=C(CSc1nnc2c(Cl)cc(C(F)(F)F)cn12)Nc1ccc2c(c1)OCO2,2,?,-12,-7,-4,20358*
Oc1ccccc1C1N=C(c2ccccc2)NC(c2ccccc2)=N1,0,1,6,-10,0,22671*
C[C@H]1CCC[C@H](O)CCCCCc2cc(O)cc(O)c2C(=O)O1,-9,-1,11,4,0,6177
COc1ccc(-c2[nH]ncc2Oc2ccccc2OC)c(O)c1,-8,-4,-2,11,-6,24038*
COc1ccc(NC(=S)Nc2ccc3nccnc3c2)cc1,-4,2,1,77*,-1,1989
O=C(Cn1nc(-c2cccs2)c2sc(N3CCOCC3)nc2c1=O)c1ccc2c(c1)CCCC2,/,/,/,-11,/,/
Cc1cccn2c(=O)c3cc(C(N)=S)c(=N)n(CCCOC(C)C)c3nc12,-57,41*,24,7,-36,3782
O=C(NCc1ccco1)c1cc(-c2ccccc2)on1,-1,0,1,2,-4,10490
O=C(c1nn2cccnc2c1Cl)N1CCN(c2ccccc2)CC1,6,0,0,-4,0,4170
CCOc1ccc(CCNc2nc3c(c(=O)n(C)c(=O)n3C)n2CC)cc1OCC,-2,?,1,-2,1,16756*
Cc1cc2ncc(CCCNS(=O)(=O)c3ccc(-c4cccc(Cl)c4)cc3)cn2n1,/,/,/,-5,/,/
O=C(CCc1ccccc1Br)N1C2CCC1c1cncnc1C2 (configuration not stated),/,/,/,-22,/,/
Cn1c(CSc2nc3ccccc3s2)nc2ccccc21,-5,-3,-1,1,-3,22150*
O=[N+]([O-])c1ccc(N2CCCC2)cc1N1CCCCC1,/,/,/,97*,/,/
Cn1cnc([N+](=O)[O-])c1NCc1ccccc1,40*,7,-13,1,?,3764
Nc1nc(-c2ccccn2)nc(N)c1Cc1ccc(Cl)cc1Cl,-1,-3,-8,54*,-2,3833
Cc1nc(OCC(=O)Nc2nc3ccccc3s2)cc(-n2cccn2)n1,/,/,/,-7,/,/
CC1(C)CC(=O)C(C=NCC(O)c2ccccc2)=C(O)C1 (configuration not stated),-4,-3,0,-17,-1,20941*
Nc1cc2c(cc1C(=O)c1ccc(Cl)cc1)OCCO2,-1,?,6,-21,-3,22401*
CCCS(=O)(=O)N1CCc2ccc(NC(=O)C[C@@H](CC(=O)O)c3cccs3)cc2C1,/,/,/,0,/,/
COc1cc(C)c(Cl)cc1S(=O)(=O)NCCCN1CCOCC1,5,2,-5,-12,0,10691
O=C(N(c1ccccc1)c1ccccc1)n1ccnc1,-8,-7,3,7,-4,21662*
CN(C)CCNC(=O)c1ccc(Cl)s1,-5,?,7,-1,-1,17028*
COc1ccccc1N1CCN(Cc2c(F)cccc2Cl)CC1,-2,-1,3,-6,-1,21264*
SMILES,BoNT-F LC inh,BoNT-A LC inh2,MazEF act,PriA SSB inh,Anthrax LF prot,Bead autofluor
Cc1cc(N2CCCC2)nc2ccccc12,2,0,-11,-10,-9,3315
CC1(C)OC(=O)N(c2ccccn2)C1(C)O (configuration not stated),-6,0,3,-32,-2,2892
Nn1c(-c2ccccc2)n[nH]c1=S,/,/,/,5,/,/
COCCN(Cc1ccoc1)C(=O)Cc1ccccc1Cl,/,/,/,-16,/,/
CC(=O)c1cccc(NC(=O)[C@H]2CCCN(c3ccc(-n4cncn4)nn3)C2)c1,/,/,/,-9,/,/
CCC(C)Sc1cc(-c2nc3ccc(C)cn3c2NCc2ccccc2)ccc1OC (configuration not stated),-16,-1,-13,39*,0,3733
O=C(OCc1nc2ccccc2s1)c1ccc(C(=O)OCc2nc3ccccc3s2)s1,/,/,/,-6,/,/
CCOC(=O)c1ccsc1NC(=O)CSc1ccc(F)cc1,/,/,/,-82,/,/
O=C(Nc1ccccc1N1CCCCC1)c1ccc(N2C(=O)c3ccccc3C2=O)cc1,-1,0,-4,-14,-2,16910*
Cc1scc(C(=O)NCc2ccco2)c1-c1ccccc1,4,5,-2,-4,-3,20412*
N#C/C(=C\c1cc(Cl)cc(Cl)c1O)C(=O)NC1CCCCC1,0,?,-101,/,1,16628*
CCN(CC)c1ccc(/C=N/N2C(=O)c3ccccc3C2=O)cc1,-5,0,0,/,-1,2437
O=C(CN1CCOCC1)Nc1cccc(Cl)c1Cl,-9,?,-4,-12,1,23826*
COC(=O)c1ccccc1C(=O)N1CC(S(=O)(=O)CC(C)C)C1,/,/,/,-14,/,/
CCC(C)[C@H](NC(=O)NC1CCN(Cc2ccccc2)CC1)C(=O)OC (some centres not stated),3,2,-6,-8,2,22325*
CCOC(=O)Cn1nc(-c2ccccc2)ccc1=O,-1,-1,-3,-11,-3,23084*
CCCn1cc(SCC(=O)N2N=C(c3ccc(OC)cc3)C[C@H]2c2cccc(OC)c2OC)c2ccccc21,/,/,/,-3,/,/
O=C(Nc1nc(-c2csc(NC(=O)c3cccc(C(F)(F)F)c3)n2)cs1)c1cccc(C(F)(F)F)c1,/,/,/,-7,/,/
COC(=O)C1=C(C)OC(N)=C(C#N)C12C(=O)Nc1ccccc12 (configuration not stated),-9,-1,-2,-13,-8,4542
Cc1noc(C2CN(Cc3ccc(Br)cc3)C2)n1,/,/,/,-8,/,/
CCOC(=O)c1c(Nc2ccccc2)sc(/C=C2\C=Nc3ccccc32)c1O,11,8,-6,-19,-3,17134*
CCN1C(=O)C(C)(C)COc2ccc(NC(=O)Oc3ccccc3)cc21,/,/,/,21,/,/
CN(C)CCCN(C(=O)c1ccc(S(=O)(=O)N2CCCc3ccccc32)cc1)c1nc2c(Cl)cccc2s1,/,/,/,39*,/,/
COc1ccc(/C=C2/SC(=S)N(CCC(=O)Nc3cccnc3)C2=O)cc1OC,-26,0,-6,/,-7,3500
O=C(NCCCn1nc(-c2ccncc2)ccc1=O)c1ccccc1Cl,/,/,/,-7,/,/
O=C(NCCN1CCN(c2ccc(Cl)cc2)CC1)c1ccncc1,/,/,/,4,/,/
O=C(CSc1nnc(CNc2ccc(F)cc2)o1)N1CCN(C(=O)c2ccco2)CC1,4,1,2,-11,0,7623
COC(=O)Cn1c(=NC(=O)C2CCN(S(=O)(=O)c3cccs3)CC2)sc2cc(C(C)C)ccc21,/,/,/,-5,/,/
O=C(NC1CC1)C1CCN(c2ccc(S(=O)(=O)N3CCOCC3)cc2Cl)CC1,-1,1,10,-1,-6,22681*

# Compound activity: PubChem, several laboratories
